FLuc modulator: counter-screen for miR-21 project: firefly luciferase inhibitors or activators; P08659; purified FLuc, Km substrates, luminescence inhibition; Potency, µM (top dose mostly 57.5 µM), for inactives: at the highest dose activity change, negative = inhibition, hits mostly inhibitors; 360,000 compounds, 6.9% hits;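 also: plate controls were vehicle for no effect and reference inhibitor for full effect; nearly all actives have a fitted effect of over 55% in size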
Target sequence (P08659 whole entry, looked up): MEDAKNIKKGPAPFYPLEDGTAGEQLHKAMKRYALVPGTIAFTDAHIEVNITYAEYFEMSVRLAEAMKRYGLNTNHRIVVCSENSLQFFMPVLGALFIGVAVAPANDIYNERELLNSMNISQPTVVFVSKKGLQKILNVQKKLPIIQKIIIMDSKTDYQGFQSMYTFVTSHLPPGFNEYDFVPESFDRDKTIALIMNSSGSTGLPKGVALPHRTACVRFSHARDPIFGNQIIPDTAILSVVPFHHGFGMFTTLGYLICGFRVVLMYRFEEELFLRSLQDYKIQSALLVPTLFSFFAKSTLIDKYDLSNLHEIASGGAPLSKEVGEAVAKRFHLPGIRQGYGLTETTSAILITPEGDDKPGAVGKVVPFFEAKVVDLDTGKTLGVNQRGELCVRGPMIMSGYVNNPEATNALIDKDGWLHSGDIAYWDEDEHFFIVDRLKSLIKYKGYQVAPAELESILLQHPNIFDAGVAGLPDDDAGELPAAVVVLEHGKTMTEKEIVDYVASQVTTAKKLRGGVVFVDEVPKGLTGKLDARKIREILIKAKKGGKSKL
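Purified P. pyralis luciferase (10nM final) with 10uM D-luciferin and 10uM ATP (Km levels) in 50mM Tris acetate pH 7.5, 10mM Mg acetate, 0.01% Tween-20, 0.05% BSA; qHTS 6-point titration, ~60 µM downward; luminescence read.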
NPC1 promoter act: activates the NPC1 promoter. Huh7 NPC1 promoter luciferase reporter, 24 h. Potency, µM (highest dose often 9.22 µM), for the others: at the highest dose activation, most hits filed as activators. 320,000 compounds, 2.4% hits; also: % of control where 0% means no effect; nearly all actives have a fitted effect of over 60% in size
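Luminescence from an NPC1 promoter-driven luciferase reporter in stably transfected Huh7 cells was measured after 24 h compound treatment at 37 °C, followed by 10 min ambient incubation with luciferase detection reagent.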
ELG1 genotoxic: inducers of genotoxicity in HEK293T ELG1-luciferase cells; Potency, µM (series often up to 46 µM), inactives show top-dose activity change, positive = activation, actives largely listed as activators; AID 504466; 330,000 compounds, 1.3% hits; HEK293T ELG1-luciferase reporter, luminescence, 16 h; also: % of control where 0% means no effect; nearly all actives have a fitted effect of over 60% in size
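DMSO vehicle served as control against compound-treated ELG1-luciferase HEK293T cells; exposure lasted 16 hr at 37 °C and 5% CO2, followed by ONE-Glo luminescence detection after 30 min.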
SMN2 splice up: enhancers of SMN2 splice variant expression; HEK293 SMN2-luciferase splicing reporter, luminescence, 30-36 h; Potency, µM (top dose mostly 46.1 µM), without a hit: at the top dose activity change, positive = activation, usual class: activators; 210,000 compounds, 2.8% hits; AID 1458; also: % of control where 0% means no effect; nearly all actives have a fitted effect of over 55% in size
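HEK293 cells carry an SMN2 […]–luciferase reporter in which exon 7 inclusion puts luciferase in frame. Cells were plated 10-12 h before compound addition, then incubated 30-36 h at 37C. ONE-Glo luminescence was read; sodium butyrate at 4.5 mM final served as control.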
Rab9 promoter act: activators of Rab9 promoter | Huh7 Rab9 promoter-luciferase reporter, luminescence, 24 h | Potency, µM (titrated, usually from 9.22 µM), for the others: at the top dose activation, negative = inhibition, hits mostly activators | 320,000 compounds, 2.8% hits | AID 485297; also: % of control where 0% means no effect; nearly all actives have a fitted effect of over 60% in size
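Rab9 promoter-driven luciferase in stably transfected Huh7 cells; 1500 cells/well rested 2 h, exposed to compound in DMSO for 24 h at 37 °C, 5% CO2. Luminescence read 10 min after adding luciferase reagent at ambient temperature.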
Luc counter: blocks Kinase-Glo luciferase, a counter-screen artifact; Potency, µM (top dose mostly 38.3 µM), without a hit: at the highest dose activity change, negative = inhibition, actives largely listed as inhibitors; Kinase-Glo luciferase, ATP luminescence, 8 min; 200,000 compounds, 0.28% hits; also: % is scaled to controls: 0 for no effect and ±100 for the full control effect; nearly all actives have a fitted effect of over 60% in size
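Recombinant Kinase-Glo luciferase, 10 uM ATP (linear range), luciferin; imidazole pH 7.2 / KCl / MgCl2 / Tween / BSA buffer; 8 min RT; luminescence.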
Active calls of the source: *; [ ] = remark or other dose. Only some compounds are listed: those with a hit (about 7.5% of all), similar ones and a draw of the others. Calls follow the shape of the dose curve; as a rule, active = well fitted curve in the direction sought with a large enough effect; inconclusive = small, poorly fitted or top-dose-only effect, or another doubt; inactive = no such curve, though single readings can be large; an effect the other way counts as inactive or inconclusive. Potency is read from the fitted curve at half-maximal effect.

Results for CN(C)c1ccc(/C=C/c2ccc3ccccc3[n+]2C)cc1 ?
FLuc modulator: inconclusive; NPC1 promoter act: -35%; ELG1 genotoxic: 10%; SMN2 splice up: -74%; Rab9 promoter act: -47%; Luc counter: inconclusive

Results for CCN(CC)c1ccc(NC(=O)c2cccc(C)c2OC)c(C)c1 ?
FLuc modulator: 11µM*; NPC1 promoter act: 1.1µM*; ELG1 genotoxic: inconclusive; SMN2 splice up: inconclusive; Rab9 promoter act: inconclusive; Luc counter: -12%

What do the screens show for `CC(C)OC(=O)Cn1nnc2c(cnn2-c2ccccc2)c1=O`?
FLuc modulator: 17µM*; NPC1 promoter act: 17%; ELG1 genotoxic: 14%; SMN2 splice up: 26%; Rab9 promoter act: 18%; Luc counter: -1%

Results for COc1cc2nc(N3CCCN(C)CC3)nc(NC3CCN(Cc4ccccc4)CC3)c2cc1OC ?
NPC1 promoter act: -35%[46.1 µM]; Rab9 promoter act: -40%[46.1 µM]

What do the screens show for `COc1ccc2oc(-c3ccccc3)c(C(=O)O)c2c1`?
FLuc modulator: -5%; NPC1 promoter act: -1%; ELG1 genotoxic: 5%; Rab9 promoter act: -4%

Results for Cn1c(NC(=O)/C=C/c2ccccc2)cc(=O)n(C)c1=O ?
FLuc modulator: 21µM*; NPC1 promoter act: 16%; ELG1 genotoxic: inconclusive; SMN2 splice up: 7.9µM*; Rab9 promoter act: inconclusive; Luc counter: -2%

Results for CCN(CC)C(=O)c1ccc(-c2cccs2)s1 ?
FLuc modulator: 11µM*; NPC1 promoter act: 2.5µM*; ELG1 genotoxic: inconclusive; Rab9 promoter act: 3.5µM*

How did CCc1ccc(C(=O)/C=C2\Sc3ccccc3NC2=O)cc1 do in these assays?
FLuc modulator: 13µM*; NPC1 promoter act: -1%; ELG1 genotoxic: 11%; Rab9 promoter act: -5%; Luc counter: 2%

How did O=C(COC(=O)/C=C/c1ccccc1Cl)Nc1cccnc1Cl do in these assays?
ELG1 genotoxic: -1%

How did CCCC(=O)Nc1nc2c(ncn2[C@@H]2O[C@H]3COP(=O)(O)O[C@@H]3[C@@H]2OC(=O)CCC)c(=O)[nH]1 do in these assays?
SMN2 splice up: -4%

What do the screens show for `Cc1cccc(N2CCN(C(=O)CN3C(=O)COc4ccc(S(=O)(=O)N5CCCC5)cc43)CC2C)c1` (stereo unspecified)?
FLuc modulator: -6%; SMN2 splice up: -6%

What do the screens show for `O=C(CSC1=NCCS1)Nc1nc2ccccc2s1`?
FLuc modulator: 19µM*; NPC1 promoter act: 29%; ELG1 genotoxic: 9%; SMN2 splice up: 10%; Rab9 promoter act: inconclusive; Luc counter: -1%

How did O=[N+]([O-])c1ccc(N/N=C\c2cccn2-c2ccccc2)nc1 do in these assays?
FLuc modulator: -2%; NPC1 promoter act: -5%; ELG1 genotoxic: -6%; SMN2 splice up: -54%; Rab9 promoter act: -4%; Luc counter: -1%

What do the screens show for `Cc1noc(C)c1CSc1nc2ccccc2c(=O)n1-c1ccc(F)cc1F`?
FLuc modulator: -1%; NPC1 promoter act: -22%; ELG1 genotoxic: 18%; SMN2 splice up: 11µM*; Rab9 promoter act: -11%; Luc counter: 2%

How did COC(=O)N/N=C\c1c(C)nn(-c2ccccc2)c1Cl do in these assays?
FLuc modulator: 15µM*; NPC1 promoter act: inconclusive; ELG1 genotoxic: inconclusive; SMN2 splice up: inconclusive; Rab9 promoter act: inconclusive; Luc counter: -1%

Results for COc1ccc(C/C(C)=N\NC(=O)c2c[nH]c3ccccc23)cc1OC ?
FLuc modulator: -18%; NPC1 promoter act: -1%; ELG1 genotoxic: 4%; Rab9 promoter act: 3%

What do the screens show for `COc1cccc(N2CC(C(=O)Nc3c(C(N)=O)oc4ccccc34)CC2=O)c1` (stereo unspecified)?
FLuc modulator: 1%; NPC1 promoter act: 0%; ELG1 genotoxic: -3%; Rab9 promoter act: -3%

Screening results from PubChem BioAssay.
